Assay: modulation of C. elegans fzo-1 (AID 1259413);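 note: fzo-1 mutant C. elegans worms in liquid wells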
Conditions: C. elegans fzo-1 modulator screen, mean read-out; stronger effect = higher value; call rule not given here

Mean signal, inactive:
CC(Oc1c(Cl)cccc1Cl)C1=NCCN1 (configuration not stated) 295
CN(C)CC[C@@H](c1ccc(Br)cc1)c1ccccn1 234
OCc1cccnc1 224
CC(C)(C)C(O)/C=C/c1ccc2c(c1)OCO2 (configuration not stated) 280
COC(=O)C1=C(C)NC(C)=C(C(=O)O[C@@H]2CCCN(Cc3ccccc3)C2)[C@@H]1c1cccc([N+](=O)[O-])c1 249
COc1cc(C)c(Cc2cnc(N)nc2N)cc1OC 249
CCN1CC(CCN2CCOCC2)C(c2ccccc2)(c2ccccc2)C1=O (configuration not stated) 250
COC(=O)C1=C(C)NC(C)=C(C(=O)OCC(C)C)C1c1ccccc1[N+](=O)[O-] (configuration not stated) 228
COc1cc2c(cc1OC)C(=O)C(CC1CCN(Cc3ccccc3)CC1)C2 (configuration not stated) 214
COc1ccc(CN2CCN(C(c3ccc(F)cc3)c3ccc(F)cc3)CC2)c(OC)c1OC 204
Cc1cccc(C)c1NC(=O)C(C)N (configuration not stated) 270
NCC1CCC(C(=O)Oc2ccc(CCC(=O)O)cc2)CC1 (configuration not stated) 243
CCCN1CCCC[C@H]1C(=O)Nc1c(C)cccc1C 274
CC(C)(O)c1ccccc1CC[C@@H](SCC1(CC(=O)O)CC1)c1cccc(/C=C/c2ccc3ccc(Cl)cc3n2)c1 259
CC(=O)Nc1ccc(CC(=O)O)cc1 292
CCN(CC)CCNC(=O)c1cc(Cl)c(N)cc1OC 245
NC1CCN(c2nc3c(cc2F)c(=O)c(C(=O)O)cn3-c2ccc(F)cc2F)C1 (configuration not stated) 292
